# Records with an inconclusive call do not appear. Active and inactive are the calls of the source. How the source made its calls, unless noted: active means hit-call score of the fitted dose curve at least 0.9, where 1 is the maximum; inconclusive means response in the unintended direction; inactive means score below 0.9.
# What was measured:
# [1] = test system: Brachyury (BRA) Protein Expression, Deisenroth Lab, TBXT (gene 6862); assay: CCTE_Deisenroth_DEVTOX-GLR_legacy_Bra: (Legacy) CCTE's DevTox GLR-Endo Assay Evaluation of Brachyury (BRA) Protein Expression, Deisenroth Lab (AID 2284329; active means hit-call score of the fitted dose curve at least 0.9, where 1 is the maximum; inactive means score below 0.9)
# Method: CCTE_Deisenroth_DEVTOX-GLR_legacy assay is a cell-based, multiplex-readout assay that uses RUES2-GLR, a human pluripotent cell line, with measurements taken at 48 hours after chemical dosing in a 384-well microplateCCTE_Deisenroth_DEVTOX-GLR_legacy_Bra is one of 4 assay components calculated from the CCTE_Deisenroth_DEVTOX-GLR_legacy assay that measures an increase in the percentage of cells in an […] state. It is designed to make measurements of inducible reporter a form of fluorescent protein induction as detected with optical fluorescence microscopy. Percentage Bra+ cells are determined by calculating the number of Bra+ cells divided by cell count. A cell is Bra+ if the cell Bra mean intensity is 5x BMAD above the pluripotent control median cell Bra mean. The assay endpoint was analyzed with bidirectional fitting with the 0.2% DMSO control median percent Bra in the DEVTOX-GLR assay subtracted.Data from the assay component CCTE_Deisenroth_DEVTOX-GLR_legacy_Bra was analyzed into 1 assay endpoint. This assay endpoint, CCTE_Deisenroth_DEVTOX-GLR_legacy_Bra, was analyzed in the positive analysis fitting direction relative to DMSO as the negative control and baseline activity. Using a type of inducible reporter, gain-of-signal activity can be used to understand changes in gene expression. Furthermore, this assay endpoint can be referred to as a secondary readout, because this assay has produced multiple assay endpoints where this one serves as a measure of mesoderm differentiation. To generalize the intended target to other relatable targets, this assay endpoint is annotated to the transcription factor intended target family, where the subfamily is T-box protein.
# All assay protocols are aligned to the DevTox GLR-Endo assay workflow. […] Cell identification and mean biomarker fluorescence intensities are calculated with image analysis software to determine the total cell counts for viability assessment and the biomarker expression frequency for each lineage-dependent assay. […]
# [2] = CCTE_Deisenroth_DEVTOX-GLR_legacy_CellCount: (Legacy) Viability Assessment in CCTE's DevTox GLR-Endo Assay, Deisenroth Lab (AID 2284331; active means hit-call score of the fitted dose curve at least 0.9, where 1 is the maximum; inactive means score below 0.9); conditions: actives raise or lower the signal
# How it was run: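 Seed RUES2-GLR 24 h; differentiate 48 h, dosing at 0 and 24 h; fix, stain nuclei; image 5 fields/well; count nuclei. Conc. 1 nM - 200 uM, single technical replicate, n=4 experiments; bidirectional fit vs 0.2% DMSO.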
# SRD5A2 (gene 6716) = assay: CCTE_Deisenroth_5AR_NBTE_ratio: CCTE's 5alpha-reductase NanoBRET Target Engagement Assay - Ratio, Deisenroth Lab (AID 2284322; active means hit-call score of the fitted dose curve at least 0.9, where 1 is the maximum; inactive means score below 0.9); conditions: actives raise or lower the signal
# How it was run: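 HEK293T cells transiently expressing an SRD5A2-NanoLuc fusion (20 h post-transfection) were exposed to test chemical (10 nM - 29.9 uM, 8 points) for 3 h, then testosterone tracer for a further 2 h. Acceptor/donor BRET ratio was fitted bidirectionally against DMSO baseline.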
# [3] = VALA_TUBIPS_Antagonist_CellCount: Viability Assessment in the VALA Sciences human iPS-derived Endothelial Tubule Formation (TUBIPS) Antagonism Assay (AID 2284335)
# [4] = VALA_MIGHUV1_ScratchOnly_WoundArea: VALA Sciences human Umbilical Vein Endothelial Cell Migration (MIGHUV) Assay, Area of Scratch Wound Inhibited Recovery (AID 2284336)
# Method: VALA_MIGHUV1_ScratchOnly is a cell-based, multiplexed assay that uses umbilical vein-derived endothelial cells (HUVEC). Measurements were taken 24 hours after chemical dosing in a 96-well plate.VALA_MIGHUV1_ScratchOnly_WoundArea is the one of two assay components measured from the VALA_MIGHUV1_ScratchOnly assay. It is designed to make measurements of endothelial migration, a form of morphology reporter, as detected with fluorescence intensity signals by HCS Fluorescent Imaging technology. Data from the assay component VALA_MIGHUV1_ScratchOnly_WoundArea was analyzed at the endpoint, VALA_MIGHUV1_ScratchOnly_WoundArea, in the positive analysis fitting direction relative to DMSO as the negative control and baseline of activity. Using a type of morphology reporter, gain-of-signal activity can be used to understand developmental effects. To generalize the intended target to other relatable targets, this assay endpoint is annotated to the neurodevelopment intended target family, where the subfamily is migration.
# Cells were seeded on 384-well microplates (day-0) at a density of 9000 cells per well for detection of wound area recovery or 4000 cells per well for detection of beta-catenin (CTNB) immunoreactivity and incubated in Endothelial Cell Growth Medium (CAI, San Diego; catalog 211-500). After 24 hours of culture, the HUVEC plates were scratched using a custom scratch head with the Bravo liquid handling system. This created a 'wound' area without cells in each well. Test chemical was added within 30 min, each tested in 3-replicates across a 6-point concentration response (0.1 % DMSO vehicle control). 'ScratchOnly' Plates were incubated for a 24 h 'wound recovery' period and then fixed with 4% paraformaldehyde. Hoechst dye was used to visualize cell nuclei in the wound area, and CTNB immunofluorescence for visualizing CTNB-positive nuclei (beta-Catenin (L54E2) Mouse mAb (IF Preferred) 2677; Cell Signaling Technology, Danvers, MA). Each HUVEC plate included neutral vehicle control (0.1 % DMSO) treated wells and Cytochalasin D (actin cytoskeletal disrupter) or BIO-acetoxime (synthetic GSK3 inhibitor) as positive reference controls for endothelial migration and nuclear translocation of CTNB, respectively.
# [5] = VALA_TUBHUV_Antagonist_TubuleLength: VALA Sciences human Umbilical Vein Endothelial Tubule Formation (TUBHUV) Antagonism Assay (AID 2284325)
# How it was run: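 Tubule length was imaged via CD31 immunofluorescence after a further 3-day compound exposure in 10 ng/ml VEGF, following 3-day pre-culture of HUVEC with HDF at 1:3. Vehicle 0.1% DMSO; suramin (100 uM) inhibition control.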
# [6] = VALA_TUBHUV_Agonist_TubuleLength: VALA Sciences human Umbilical Vein Endothelial Tubule Formation (TUBHUV) Agonism Assay (AID 2284337)
# How it was run: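 Tubule length quantified by CD31 immunofluorescence imaging after fixation. HUVEC-HDF co-cultures (1:3) pre-grown 3 days with 10 ng/ml VEGF, then dosed 3 days in VEGF medium; 0.1 % DMSO vehicle baseline.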
# [7] = TAMU_PeakParms_SingleDonor1434_Asystole: Texas A&M University (TAMU) 1.5-hr Human Induced Pluripotent Stem Cell (iPSC)-derived Cardiomyocytes Calcium (Ca+2) Flux Assay for Cardiotoxicity: Asystole (quiescence of beating) (AID 2284328)
# How it was run: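 Average Ca2+-flux peak frequency (beats/s) was recorded in single-donor iPSC-derived cardiomyocytes after 90 min exposure (0.2–100 uM final, 0.5% DMSO). Asystole POD set as EC95 against DMSO, no preprocessing.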
# [8] = IUF_NPC1_cytotoxicity_72hr: Cytotoxicity Assessment at 72 hours in the Leibniz Research Institute for Environmental Medicine (IUF) Neural Progenitor Cell Proliferation Assay (NPC1) (AID 2284332);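 further: rising LDH signal means more cytotoxicity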
# How it was run: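 Membrane-integrity loss is scored from LDH released into the medium, detected as resorufin fluorescence, with activity fitted upward relative to baseline. Test material stays on human fetal-derived progenitor spheres for 72 h.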
# [9] = VALA_MIGHUV1_ScratchOnly_CellCount: Viability Assessment in the VALA Sciences human Umbilical Vein Endothelial Cell Migration (MIGHUV) Assay, Scratch Wound Inhibited Recovery (AID 2284327)
# How it was run: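 Hoechst-stained nuclei in the scratch wound were counted by high-content imaging after a 24 h recovery period. Scratched HUVEC monolayers received 6-point concentration series, triplicate, in 0.1% DMSO, fit against DMSO.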
structure (smiles),measurement,setting,value
Cc1cn([C@H]2C=C[C@@H](CO)O2)c(=O)[nH]c1=O,outcome,[1],inactive
same,outcome,[2],inactive
CCN(CC)CCOc1ccc(C(=C(Cl)c2ccccc2)c2ccccc2)cc1,outcome,SRD5A2 (gene 6716),inactive
Cc1ccc(-c2cc(C(F)(F)F)nn2-c2ccc(S(N)(=O)=O)cc2)cc1,outcome,[3],inactive
same,outcome,[4],inactive
O=C(O)c1[nH]n(-c2ccc(S(=O)(=O)O)cc2)c(=O)c1N=Nc1ccc(S(=O)(=O)O)cc1,AC50,SRD5A2 (gene 6716),57.5 µM (active)
C/C=C/C=C/C(=O)O,outcome,SRD5A2 (gene 6716),inactive
O=C(O)c1cccnc1,outcome,[1],inactive
same,outcome,[2],inactive
Nc1nc(Cl)nc2c1ncn2[C@H]1C[C@H](O)[C@@H](CO)O1,AC50,[5],0.703 µM (active)
same,AC50,[3],0.956 µM (active)
same,AC50,[4],23.2 µM (active)
same,AC50,[6],15.2 µM (active)
O=C1c2c(O)cccc2Cc2cccc(O)c21,AC50,SRD5A2 (gene 6716),75.5 µM (active)
Nc1nc(=S)c2[nH]cnc2[nH]1,outcome,[7],inactive
OCC(O)CO,outcome,[8],inactive
CCc1nc(N)nc(N)c1-c1ccc(Cl)cc1,outcome,[7],inactive
CCCCCCCCCCCCCCOS(=O)(=O)O,AC50,SRD5A2 (gene 6716),26.1 µM (active)
Cc1c(C)c2c(c(C)c1O)CCC(C)(COc1ccc(CC3SC(=O)NC3=O)cc1)O2 (stereo not drawn),AC50,SRD5A2 (gene 6716),29.7 µM (active)
CCCCC(CC)COP(=O)(OCC(CC)CCCC)OCC(CC)CCCC (stereo not drawn),AC50,[5],10 µM (active)
same,outcome,[6],inactive
O=C1OC(c2ccc(O)cc2)(c2ccc(O)cc2)c2ccccc21,AC50,SRD5A2 (gene 6716),50 µM (active)
same,AC50,[5],50 µM (active)
same,outcome,[3],inactive
same,AC50,[4],75.4 µM (active)
CCCCC(CC)COC(=O)CCCCCCCC(=O)OCC(CC)CCCC (stereo not drawn),outcome,SRD5A2 (gene 6716),inactive
O=C(O)CC(O)(CC(=O)O)C(=O)O,outcome,[7],inactive
O=C1NC(=O)C(c2ccccc2)(c2ccccc2)N1,outcome,[2],inactive
same,outcome,[8],inactive
CC(=O)CC(c1ccccc1)c1c(O)c2ccccc2oc1=O (stereo not drawn),outcome,[1],inactive
same,outcome,[2],inactive
same,outcome,[8],inactive
COC(=O)[C@H]1[C@H]2C[C@@H]3c4[nH]c5cc(OC)ccc5c4CCN3C[C@H]2C[C@@H](OC(=O)c2cc(OC)c(OC)c(OC)c2)[C@@H]1OC,AC50,[5],84.3 µM (active)
same,outcome,[9],inactive
same,outcome,[7],inactive
same,outcome,[3],inactive
same,outcome,[4],inactive
same,outcome,[6],inactive

# From PubChem BioAssay (EPA / NIEHS)
